Seven compounds from ChEMBL document CHEMBL1961873, “Compounds: GSK PKIS; Assays: Nanosyn kinase panel” (2012) can be followed below.

Experiment [1] addresses Rho-associated protein kinase 1 (Homo sapiens) (UniProt Q13464). Conditions: at 1 µM.
Experiment [2] deals with Rho-associated protein kinase 2 (Homo sapiens) (UniProt O75116). Conditions: at 0.1 µM.
For experiment [3] the target is unchanged. Conditions: at 1 µM.
The target of experiment [4] is Ribosomal protein S6 kinase alpha-1 (Homo sapiens) (UniProt Q15418). Conditions: at 0.1 µM.
Experiment [5] shares this target. Conditions: at 1 µM.
Experiment [6] concerns the target Ribosomal protein S6 kinase alpha-3 (Homo sapiens) (UniProt P51812). Conditions: at 0.1 µM.
Experiment [7] has the same target. Conditions: at 1 µM.
The target in experiment [8] is Ribosomal protein S6 kinase alpha-2 (Homo sapiens) (UniProt Q15349). Conditions: at 0.1 µM.
Experiment [9] shares this target. Conditions: at 1 µM.
Experiment [10] addresses Ribosomal protein S6 kinase alpha-6 (Homo sapiens) (UniProt Q9UK32). Conditions: at 0.1 µM.
For experiment [11] the target is unchanged. Conditions: at 1 µM.
Experiment [12] deals with T1, Serine/threonine-protein kinase Sgk1 (Homo sapiens) (UniProt O00141).
T1 sequence (whole entry): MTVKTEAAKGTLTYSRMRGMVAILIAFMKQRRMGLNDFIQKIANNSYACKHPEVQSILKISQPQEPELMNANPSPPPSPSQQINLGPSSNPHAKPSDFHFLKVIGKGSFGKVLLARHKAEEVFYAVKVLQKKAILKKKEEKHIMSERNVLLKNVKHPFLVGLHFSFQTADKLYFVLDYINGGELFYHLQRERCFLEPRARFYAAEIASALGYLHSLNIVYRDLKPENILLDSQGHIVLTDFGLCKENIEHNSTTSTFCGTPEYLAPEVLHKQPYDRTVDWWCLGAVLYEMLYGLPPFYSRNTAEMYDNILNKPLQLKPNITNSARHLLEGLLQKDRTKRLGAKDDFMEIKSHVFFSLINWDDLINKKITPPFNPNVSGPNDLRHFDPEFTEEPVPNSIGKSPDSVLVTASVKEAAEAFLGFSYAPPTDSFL
Conditions: at 0.1 µM.

The target of experiment [13] is T1, Serine/threonine-protein kinase Sgk1 (Homo sapiens). Conditions: at 1 µM.
Experiment [14] has as its target T2, Serine/threonine-protein kinase Sgk2 (Homo sapiens) (UniProt Q9HBY8).
T2 sequence (whole entry): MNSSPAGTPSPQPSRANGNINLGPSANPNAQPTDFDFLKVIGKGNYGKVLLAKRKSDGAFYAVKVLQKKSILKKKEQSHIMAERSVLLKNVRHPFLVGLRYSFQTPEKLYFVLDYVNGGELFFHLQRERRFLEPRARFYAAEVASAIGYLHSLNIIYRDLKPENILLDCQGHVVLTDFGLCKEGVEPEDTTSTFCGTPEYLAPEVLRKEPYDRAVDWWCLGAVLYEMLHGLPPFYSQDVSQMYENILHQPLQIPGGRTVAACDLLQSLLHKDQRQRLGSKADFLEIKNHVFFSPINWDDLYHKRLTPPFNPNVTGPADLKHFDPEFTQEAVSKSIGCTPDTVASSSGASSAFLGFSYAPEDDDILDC
Conditions: at 0.1 µM.

Experiment [15] deals with T2, Serine/threonine-protein kinase Sgk2 (Homo sapiens). Conditions: at 1 µM.
Experiment [16] addresses T3, Serine/threonine-protein kinase Sgk3 (Homo sapiens) (UniProt Q96BR1).
T3 sequence (whole entry): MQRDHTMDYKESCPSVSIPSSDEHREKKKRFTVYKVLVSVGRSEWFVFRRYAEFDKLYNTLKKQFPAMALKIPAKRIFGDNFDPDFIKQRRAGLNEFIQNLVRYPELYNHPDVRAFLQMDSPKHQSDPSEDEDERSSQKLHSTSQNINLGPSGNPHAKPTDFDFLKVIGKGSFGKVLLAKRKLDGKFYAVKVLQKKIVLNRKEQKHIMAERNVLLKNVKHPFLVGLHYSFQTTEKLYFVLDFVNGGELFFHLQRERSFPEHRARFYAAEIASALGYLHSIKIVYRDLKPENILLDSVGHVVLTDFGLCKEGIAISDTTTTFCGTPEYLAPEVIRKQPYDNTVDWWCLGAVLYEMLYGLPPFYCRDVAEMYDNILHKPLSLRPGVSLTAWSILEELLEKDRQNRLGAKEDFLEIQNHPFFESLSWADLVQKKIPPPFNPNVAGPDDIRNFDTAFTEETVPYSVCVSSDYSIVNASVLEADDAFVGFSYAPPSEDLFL
Conditions: at 0.1 µM.

For experiment [17], the target named is T3, Serine/threonine-protein kinase Sgk3 (Homo sapiens). Conditions: at 1 µM.
The target in experiment [18] is 5'-AMP-activated protein kinase catalytic subunit alpha-1 (Homo sapiens) (UniProt Q13131). Conditions: at 0.1 µM.
For experiment [19] the target is unchanged. Conditions: at 1 µM.
In experiment [20] the target is 5'-AMP-activated protein kinase catalytic subunit alpha-2 (Homo sapiens) (UniProt P54646). Conditions: at 0.1 µM.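 Note: mean inhibition measured on the AMPK complex of alpha2, beta1 and gamma1 subunits.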

Sequence of Ribosomal protein S6 kinase alpha-6 (Homo sapiens) (Q9UK32 whole entry): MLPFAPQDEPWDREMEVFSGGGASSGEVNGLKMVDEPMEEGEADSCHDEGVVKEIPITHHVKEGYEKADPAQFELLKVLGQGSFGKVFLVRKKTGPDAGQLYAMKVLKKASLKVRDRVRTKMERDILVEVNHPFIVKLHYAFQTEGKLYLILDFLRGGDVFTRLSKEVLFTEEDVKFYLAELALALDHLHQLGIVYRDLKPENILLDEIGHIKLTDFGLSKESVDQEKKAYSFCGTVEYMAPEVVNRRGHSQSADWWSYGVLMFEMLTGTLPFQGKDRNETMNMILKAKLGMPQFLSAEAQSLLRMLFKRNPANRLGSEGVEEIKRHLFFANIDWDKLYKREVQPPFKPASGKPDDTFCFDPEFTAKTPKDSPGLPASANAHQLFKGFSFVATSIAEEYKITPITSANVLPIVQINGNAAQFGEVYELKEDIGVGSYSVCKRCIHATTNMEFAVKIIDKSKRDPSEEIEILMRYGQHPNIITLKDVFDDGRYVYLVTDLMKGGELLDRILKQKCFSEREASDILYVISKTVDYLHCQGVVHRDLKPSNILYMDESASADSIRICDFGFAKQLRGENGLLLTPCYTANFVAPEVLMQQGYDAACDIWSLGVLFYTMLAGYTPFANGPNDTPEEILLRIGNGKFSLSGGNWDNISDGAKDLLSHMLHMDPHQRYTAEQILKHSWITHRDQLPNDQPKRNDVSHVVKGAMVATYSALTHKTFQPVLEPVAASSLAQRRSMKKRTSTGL
Sequence of 5'-AMP-activated protein kinase catalytic subunit alpha-1 (Homo sapiens) (Q13131 whole entry, looked up): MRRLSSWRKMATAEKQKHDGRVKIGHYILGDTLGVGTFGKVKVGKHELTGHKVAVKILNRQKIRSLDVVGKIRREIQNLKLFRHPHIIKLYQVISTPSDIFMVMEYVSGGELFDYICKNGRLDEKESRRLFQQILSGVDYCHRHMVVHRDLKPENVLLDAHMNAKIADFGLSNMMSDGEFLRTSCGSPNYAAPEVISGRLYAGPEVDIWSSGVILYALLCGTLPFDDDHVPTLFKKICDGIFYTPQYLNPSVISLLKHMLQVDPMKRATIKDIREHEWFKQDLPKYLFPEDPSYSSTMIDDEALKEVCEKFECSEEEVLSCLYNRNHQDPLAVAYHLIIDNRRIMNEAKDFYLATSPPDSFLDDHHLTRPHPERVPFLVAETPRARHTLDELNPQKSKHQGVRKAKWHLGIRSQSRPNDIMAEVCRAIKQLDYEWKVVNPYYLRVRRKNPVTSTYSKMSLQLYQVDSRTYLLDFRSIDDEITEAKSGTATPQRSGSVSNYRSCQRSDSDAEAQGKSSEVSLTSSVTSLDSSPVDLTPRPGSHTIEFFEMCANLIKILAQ
Sequence of Ribosomal protein S6 kinase alpha-3 (Homo sapiens) (P51812 whole entry): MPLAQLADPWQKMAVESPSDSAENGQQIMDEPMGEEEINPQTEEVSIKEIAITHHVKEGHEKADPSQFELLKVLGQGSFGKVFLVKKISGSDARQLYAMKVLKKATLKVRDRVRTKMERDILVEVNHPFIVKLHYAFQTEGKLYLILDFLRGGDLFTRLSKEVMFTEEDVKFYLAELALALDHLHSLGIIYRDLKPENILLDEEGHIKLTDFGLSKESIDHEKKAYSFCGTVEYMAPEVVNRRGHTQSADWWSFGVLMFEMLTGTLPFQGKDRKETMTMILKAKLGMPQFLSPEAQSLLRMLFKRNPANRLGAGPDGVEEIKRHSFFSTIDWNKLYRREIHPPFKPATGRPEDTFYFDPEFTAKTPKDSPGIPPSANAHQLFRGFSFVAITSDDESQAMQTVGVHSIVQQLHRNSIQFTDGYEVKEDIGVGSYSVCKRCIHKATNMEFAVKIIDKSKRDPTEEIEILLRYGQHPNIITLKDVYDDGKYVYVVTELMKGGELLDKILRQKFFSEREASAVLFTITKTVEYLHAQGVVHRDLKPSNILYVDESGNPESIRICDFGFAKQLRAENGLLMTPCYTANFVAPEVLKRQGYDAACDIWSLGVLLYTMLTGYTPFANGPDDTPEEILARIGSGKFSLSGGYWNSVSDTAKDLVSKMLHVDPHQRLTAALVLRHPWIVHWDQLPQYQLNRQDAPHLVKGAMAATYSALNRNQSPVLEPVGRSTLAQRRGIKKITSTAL
Sequence of Ribosomal protein S6 kinase alpha-2 (Homo sapiens) (Q15349 whole entry): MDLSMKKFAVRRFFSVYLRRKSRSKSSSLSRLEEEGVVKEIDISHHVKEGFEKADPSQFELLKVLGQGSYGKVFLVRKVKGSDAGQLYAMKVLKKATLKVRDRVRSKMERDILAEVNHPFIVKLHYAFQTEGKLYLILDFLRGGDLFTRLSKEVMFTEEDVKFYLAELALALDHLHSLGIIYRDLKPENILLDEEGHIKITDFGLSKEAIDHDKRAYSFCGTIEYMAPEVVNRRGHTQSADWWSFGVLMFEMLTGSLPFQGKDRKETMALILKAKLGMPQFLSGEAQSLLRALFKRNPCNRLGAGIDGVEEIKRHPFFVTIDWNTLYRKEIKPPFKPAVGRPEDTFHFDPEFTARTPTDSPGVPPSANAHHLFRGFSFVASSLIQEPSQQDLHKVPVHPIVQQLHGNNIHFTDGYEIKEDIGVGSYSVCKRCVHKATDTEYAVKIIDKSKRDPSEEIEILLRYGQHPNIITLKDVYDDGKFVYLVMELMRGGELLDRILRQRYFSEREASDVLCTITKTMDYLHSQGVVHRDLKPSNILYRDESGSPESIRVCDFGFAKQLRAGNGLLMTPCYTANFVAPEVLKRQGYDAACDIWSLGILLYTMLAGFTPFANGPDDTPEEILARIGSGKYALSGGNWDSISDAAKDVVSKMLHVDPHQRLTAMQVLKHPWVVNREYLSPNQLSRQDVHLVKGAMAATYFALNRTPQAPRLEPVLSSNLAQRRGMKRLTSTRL
Sequence of Rho-associated protein kinase 1 (Homo sapiens) (Q13464 2-1354 limits assumed): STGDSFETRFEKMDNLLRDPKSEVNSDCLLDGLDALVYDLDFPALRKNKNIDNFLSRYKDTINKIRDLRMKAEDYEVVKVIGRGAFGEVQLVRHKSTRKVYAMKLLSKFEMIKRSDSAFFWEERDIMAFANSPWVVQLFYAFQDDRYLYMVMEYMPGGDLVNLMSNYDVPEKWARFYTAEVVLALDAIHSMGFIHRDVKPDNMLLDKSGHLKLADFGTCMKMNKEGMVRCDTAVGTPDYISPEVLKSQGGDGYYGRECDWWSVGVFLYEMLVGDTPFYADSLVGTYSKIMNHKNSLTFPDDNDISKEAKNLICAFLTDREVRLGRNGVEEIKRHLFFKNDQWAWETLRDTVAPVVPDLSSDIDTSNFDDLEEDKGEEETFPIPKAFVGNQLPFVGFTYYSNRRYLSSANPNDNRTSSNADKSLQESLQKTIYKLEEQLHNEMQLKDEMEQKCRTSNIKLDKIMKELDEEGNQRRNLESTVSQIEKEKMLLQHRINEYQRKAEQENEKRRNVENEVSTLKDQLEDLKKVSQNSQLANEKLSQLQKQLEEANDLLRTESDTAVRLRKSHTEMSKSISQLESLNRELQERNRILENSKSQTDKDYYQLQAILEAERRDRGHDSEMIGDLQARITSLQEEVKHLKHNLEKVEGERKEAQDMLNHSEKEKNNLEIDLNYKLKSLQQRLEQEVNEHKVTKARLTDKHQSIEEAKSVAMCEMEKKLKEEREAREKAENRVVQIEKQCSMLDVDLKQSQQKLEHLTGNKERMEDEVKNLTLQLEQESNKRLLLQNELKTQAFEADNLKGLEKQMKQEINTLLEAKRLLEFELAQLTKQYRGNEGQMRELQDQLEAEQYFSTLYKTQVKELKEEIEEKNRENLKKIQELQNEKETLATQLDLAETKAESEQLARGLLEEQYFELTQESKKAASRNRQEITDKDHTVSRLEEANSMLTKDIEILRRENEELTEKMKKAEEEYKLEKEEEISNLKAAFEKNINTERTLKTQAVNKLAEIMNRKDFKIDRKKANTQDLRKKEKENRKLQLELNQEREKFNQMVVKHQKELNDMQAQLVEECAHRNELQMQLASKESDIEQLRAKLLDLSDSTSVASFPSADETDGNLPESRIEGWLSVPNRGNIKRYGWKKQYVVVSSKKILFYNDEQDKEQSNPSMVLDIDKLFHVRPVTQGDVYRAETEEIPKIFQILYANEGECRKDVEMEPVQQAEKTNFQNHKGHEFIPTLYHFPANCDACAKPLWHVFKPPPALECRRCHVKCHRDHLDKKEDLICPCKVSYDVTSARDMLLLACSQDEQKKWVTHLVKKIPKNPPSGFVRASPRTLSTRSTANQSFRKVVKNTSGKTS
Sequence of Ribosomal protein S6 kinase alpha-1 (Homo sapiens) (Q15418 whole entry): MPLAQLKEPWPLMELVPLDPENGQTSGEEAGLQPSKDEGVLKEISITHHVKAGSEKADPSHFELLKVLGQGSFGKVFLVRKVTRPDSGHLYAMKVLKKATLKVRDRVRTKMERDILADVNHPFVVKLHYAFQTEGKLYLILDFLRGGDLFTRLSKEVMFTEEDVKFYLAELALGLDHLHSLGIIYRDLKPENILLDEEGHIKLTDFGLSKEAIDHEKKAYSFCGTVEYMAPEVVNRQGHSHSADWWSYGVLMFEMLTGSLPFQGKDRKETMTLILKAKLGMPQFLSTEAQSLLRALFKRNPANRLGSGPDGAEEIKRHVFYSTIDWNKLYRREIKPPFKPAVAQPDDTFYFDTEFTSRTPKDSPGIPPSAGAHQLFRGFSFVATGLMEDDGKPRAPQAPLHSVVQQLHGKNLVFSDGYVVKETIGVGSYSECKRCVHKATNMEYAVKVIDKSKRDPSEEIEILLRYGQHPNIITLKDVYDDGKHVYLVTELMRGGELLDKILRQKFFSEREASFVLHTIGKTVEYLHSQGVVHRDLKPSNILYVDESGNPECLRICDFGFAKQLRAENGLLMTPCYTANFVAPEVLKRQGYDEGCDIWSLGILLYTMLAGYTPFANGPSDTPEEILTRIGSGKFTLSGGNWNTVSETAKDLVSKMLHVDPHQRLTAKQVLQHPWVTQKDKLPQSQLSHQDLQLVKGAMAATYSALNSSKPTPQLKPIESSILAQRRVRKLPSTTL

As for `NS(=O)(=O)c1cccc(Nc2cc(-c3ccc(F)cc3)n[nH]2)c1`, the inhibition (usually the relative decrease from the control value, in per cent) in experiment [1] was determined as 3.34%; in [2], 3.4%; in experiment [3], 8.75%; in experiment [4], 3.22%; in experiment [5] it was 7.2%; in experiment [6], 2.09%. In addition, the inhibition in [7] was determined as 5.61%; in experiment [8], 2.21%; in experiment [9], 4.15%; in experiment [10], 1.89%; in [11] it was 4.03%; in experiment [12] it was 3.81%. Moreover, the inhibition in experiment [13] worked out at 7.2%; in experiment [14], 3.76%; in [15] it was 8.09%; in experiment [16] it was 3.81%; in experiment [17] it was 7.42%; in experiment [18] it was 3.82%. For the same compound, the inhibition stood at 14.4% in [19] and 2.4% in experiment [20].

Turning to `COc1ccc2ncnc(Nc3ccc(OCc4ccccc4)cc3)c2c1`, the inhibition in experiment [1] was -0.47%; in experiment [2] it was 1.37%; in experiment [3], 1.27%; in experiment [4] it was 0.33%; in experiment [5], 0.98%; in [6], 1.83%. The inhibition stood at 1.15% in [7]; 0.9% in [8]; 0.99% in experiment [9]; 1.03% in [10]; 0.55% in experiment [11]; 0.21% in experiment [12]. Further, the inhibition in [13] is 4.55%; in [14], -1.08%; in experiment [15] it was -0.13%; in experiment [16], 2.62%; in experiment [17], 2.59%; in [18] it was 2.15%. Besides, the inhibition was 1.44% in experiment [19] and 0.53% in [20].

With `NS(=O)(=O)c1ccc(-c2cc3ccncc3cc2OCc2ccccc2)cc1`, the inhibition is 4.04% in [1]; 2.48% in experiment [2]; 6.37% in [3]; 1.11% in experiment [4]; 3.06% in experiment [5]; -0.24% in experiment [6]. The inhibition in experiment [7] was 0.92%; in experiment [8] it was 0.22%; in [9], 2.19%; in experiment [10] it was -0.43%; in experiment [11], 0.34%; in [12], 2.5%. The inhibition is 2.69% in [13]; 1.44% in [14]; -1.22% in [15]; 0.75% in experiment [16]; 2.72% in experiment [17]; 2.82% in [18]. Also, the inhibition was 3.15% in experiment [19] and 0.66% in experiment [20].

For `Nc1ccc(C#Cc2cncnc2Nc2ccc(OCc3cccc(F)c3)c(Cl)c2)cc1`, the inhibition in experiment [1] worked out at 2.72%; in [2] it was 1.93%; in experiment [3], 1.92%; in experiment [4], 1.19%; in [5], 1.59%; in [6], 0.98%. Further, the inhibition is 1.75% in [7]; 1.56% in experiment [8]; 3.21% in experiment [9]; 0.9% in experiment [10]; 0.51% in experiment [11]; 1.87% in [12]. For the same compound, the inhibition in [13] is 2.62%; in experiment [14], 4.82%; in [15], 3.04%; in experiment [16], 2.22%; in [17], 2.3%; in experiment [18] it was 1.54%. Moreover, the inhibition was 2.87% in experiment [19] and -0.27% in [20].

Regarding `NC(=O)c1cccc(Nc2nccc(Nc3cccc(F)c3)n2)c1`, the inhibition in experiment [1] was 0.46%; in experiment [2], 0.51%; in experiment [3], 1.52%; in experiment [4], -1.2%; in experiment [5], 1.35%; in [6], 0.35%. Further, the inhibition is 1.16% in experiment [7]; 1.27% in experiment [8]; 1.94% in experiment [9]; 1.27% in experiment [10]; 6.03% in experiment [11]; 0.89% in experiment [12]. In addition, the inhibition in experiment [13] is -0.08%; in experiment [14], 3.63%; in experiment [15], 3.3%; in experiment [16] it was 0.73%; in experiment [17], -1.45%; in experiment [18], -0.48%. Further, the inhibition was found to be 3.96% in experiment [19] and 1.99% in [20].

For `Nc1nccc(-c2c(-c3ccc(F)cc3)ncn2CCCN2CCOCC2)n1`, the inhibition in experiment [1] stood at 3.31%; in experiment [2] it was 4.99%; in [3], 5.24%; in experiment [4], 2.16%; in experiment [5], 4.6%; in experiment [6], 1.92%. Moreover, the inhibition was 2.6% in experiment [7]; 3.04% in experiment [8]; 2.27% in [9]; 2.26% in experiment [10]; 3.56% in [11]; 1.7% in experiment [12]. Further, the inhibition in [13] worked out at 5.95%; in [14], 0.32%; in [15] it was 6.95%; in experiment [16], 3.43%; in [17], 3.38%; in [18], 3.37%. The inhibition in experiment [19] was 3.19%; in experiment [20], 3.33%.

With `CN(C)C(=O)O[C@H]1CN[C@H](C#Cc2cc3ncnc(Nc4ccc(OCc5cccc(F)c5)c(Cl)c4)c3s2)C1`, the inhibition in [1] is 4.25%; in [2], 2.11%; in experiment [3], 2.54%; in [4], 1.95%; in experiment [5] it was 2.1%; in experiment [6], 0.75%. The inhibition in experiment [7] amounted to 1.6%; in [8] it was 0.37%; in experiment [9], 3.74%; in experiment [10], 0.96%; in experiment [11], 1.62%; in experiment [12] it was 0.38%. Further, the inhibition in [13] was 1.38%; in [14], 0.9%; in experiment [15] it was -0.85%; in [16] it was 0.13%; in experiment [17] it was 0.86%; in [18], 2.01%. For the same compound, the figures for the inhibition in [19] and in [20] were 2.18% and 1.83%, respectively.
